Screening data from PubChem.
Hits are enriched below; roughly 19% of the tested compounds scored in any of these assays.
Cycloheximide cs: affects cycloheximide protein synthesis inhibition readout, counter-screen | cell reporter, cycloheximide protein synthesis inhibition counterscreen | max response, % | actives 12% (n = 300,000) | AID 2314; in the data active = max response mostly above about 13%, no sharp cut-off; inactive = mostly below about 14%; also: read at 38.3 µM for the half of the compounds with a filed dose
Pf growth 48h: P. falciparum growth inhibition at 48 hours (one generation). P. falciparum luciferase growth in erythrocytes, 48 h. actives 5.9% (n = 310,000). Potency, µM (doses to about 28.7 µM), hits mostly inhibitors
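Cell-based growth assay: transgenic P. falciparum expressing firefly luciferase, cultured in red cells within RPMI 1640 containing 0.5% w/v Albumax, 24 mM bicarbonate and gentamycin. A drop in luciferase activity indicates inhibition.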
Shiga inhibitor: Shiga toxin inhibition; Vero cells, Shiga toxin protein synthesis inhibition reporter; inhibition, % at 38.7 µM; actives 9.2% (n = 290,000); AID 2315; in the data active = inhibition mostly above about 28%, no sharp cut-off; inactive = mostly below about 43%
AMA1-RON2 inh: AMA1-RON2 (P. falciparum) interaction inhibition; AlphaScreen AMA1-biotinylated RON2 peptide binding; Potency, µM (doses to about 58.2 µM), actives largely listed as inhibitors; actives 0.2% (n = 360,000); also: nearly all actives have a fitted effect of over 45% in size
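AMA1 (3D7) with his tag at 25 nM final met compounds first, then biotinylated RON2 peptide at 25 nM; detection used donor plus acceptor beads, 10 µg/mL apiece, read by AlphaScreen after 30 min at room temperature.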
Pf growth 96h: inhibits malaria parasite growth, 96 h. P. falciparum luciferase reporter growth, 96 h. Potency, µM (doses to about 28.7 µM), hits mostly inhibitors. actives 6.9% (n = 320,000). AID 504834
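Infected RBCs, 2% Hct / 0.05% parasitemia final; luciferase-reporter P. falciparum; cpd 96 h, 37 C, 5% CO2; luciferase detection reagent; luminescence.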
SARS PLpro yeast: SARS-CoV PLP inhibition in yeast; Potency, µM (doses to about 32.9 µM), most hits filed as activators; actives 0.19% (n = 330,000); S. cerevisiae expressing SARS-CoV PLpro, growth rescue; AID 485353; calls by dose curve; also: nearly all actives have a fitted effect of over 55% in size
Numbers stand for hits; . = inactive; ? = inconclusive; / = no result given. Unless noted, calls follow the shape of the dose curve; as a rule, active = well fitted curve in the direction sought with a large enough effect; inconclusive = small, poorly fitted or top-dose-only effect, or another doubt; inactive = no such curve, though single readings can be large; an effect the other way counts as inactive or inconclusive.

SMILES	Cycloheximide cs	Pf growth 48h	Shiga inhibitor	AMA1-RON2 inh	Pf growth 96h	SARS PLpro yeast
O=c1c2ccccc2nnn1CSc1nnc(-c2ccc3c(c2)OCO3)o1	.	.	.	.	.	.
Cc1cc(OC(C)C(=O)NCc2cccnc2)c2c3c(c(=O)oc2c1)CCC3 (centres undefined)	.	?	.	.	10.4µM	.
O=C(CSc1ccccn1)N1CCN(c2cccc(Cl)c2)CC1	.	.	.	.	/	?
O=C(NCCCN1CCN(c2cccc(Cl)c2)CC1)c1nc(-c2ccncc2)no1	.	6.6µM	.	.	.	.
COc1ccc(/C=N\Nc2ncc(F)c(N3CCOCC3)n2)cc1OC	39	?	73	.	?	.
Cn1c(-c2ccccc2)cc(=O)n1-c1ccccc1	/	/	/	.	/	/
O=[N+]([O-])c1cc(S(=O)(=O)C(F)(F)F)ccc1Sc1nc2ccccc2s1	.	?	.	?	9.28µM	.
Cc1cc(Oc2cc(NN3CCCCC3)c([N+](=O)[O-])cc2[N+](=O)[O-])ccc1[N+](=O)[O-]	.	.	.	?	?	.
O=C(c1cc(S(=O)(=O)N2CCOCC2)ccc1F)N1CCCc2ccccc21	22	?	.	.	.	.
Cc1ccc(C(=O)Nc2cccc(NC(=O)CN3CCCCC3)c2)cc1	14	.	/	.	.	.
Cc1cc([N+](=O)[O-])ccc1NCc1ccc2c(c1)OCCO2	.	?	.	.	?	.
O=C(CSc1nc2ccccc2o1)Nc1nc2ccccc2s1	43	.	49	.	/	.
COc1ccc(CNC(=O)c2cc(S(=O)(=O)N3CCCCC3)ccc2N2CCOCC2)cc1OC	/	/	/	.	/	/
O=C(/C(=C/O)N=Nc1cccc(C(F)(F)F)c1)c1ccccc1	.	?	.	.	?	.
CC(C)N(Cc1nccn1C)C(=O)CCc1nnc(CCCc2ccccc2)o1	56	.	59	.	.	.
Cc1c(Cl)cnc(NC(=O)COC(=O)c2ccc3ncsc3c2)c1Cl	34	.	60	.	.	.
O=C(Oc1ccc2ccc(=O)oc2c1)c1ccccc1	.	.	.	.	9.3µM	.
NC(=O)NC(=O)CSc1nnc(-c2ccc(Cl)cc2)n1CC1CCCO1 (centres undefined)	.	.	.	.	.	.
Cc1cc(NCCCOC(C)C)n2c(nc3ccccc32)c1C#N	.	5.2µM	/	.	.	.
CCCCOc1ccc(N(CC(=O)NC2CCCCC2)C(=O)c2snc(C(N)=O)c2N)cc1	.	.	.	.	.	.
O=C(/C=C/Nc1nccs1)C(F)(F)Cl	35	.	102	.	.	.
N#CCCN1CCN(Cc2cc(-c3ccccc3)ccc2O)CC1	.	?	.	.	?	.
CCOCCn1c(N2CCN(c3ccccc3)CC2)nc2c1c(=O)n(C)c(=O)n2C	.	?	.	.	/	.
CCSc1ccccc1C(=O)NCCc1ccccc1	.	.	.	.	.	.
Cc1cccc(-c2nc(CS(=O)CC(=O)NC3CCCC3)c(C)o2)c1 (centres undefined)	.	/	.	.	?	.
SMILES	Cycloheximide cs	Pf growth 48h	Shiga inhibitor	AMA1-RON2 inh	Pf growth 96h	SARS PLpro yeast
O=C(Nc1cnn(Cc2ccc(Cl)cc2Cl)c1)c1noc2c1CCCC2	14.3	.	.	.	.	.
CN(C)c1ccc(NC(=O)COC(=O)CNC(=O)c2cccs2)cc1	/	.	/	.	.	.
CC1CCN(CCOCCOc2ccccc2-c2ccccc2)CC1	.	?	.	?	.	.
COc1cc(C#Cc2c(-c3cncn3C)n(C)c3ccc(-c4ccc(OC)nc4)cc23)cc(OC)c1	/	?	/	.	0.0928µM	.
Cc1onc(-c2c(F)cccc2Cl)c1C(=O)Nc1cccc(S(=O)(=O)N2CCOCC2)c1	/	/	/	.	/	.
C=CCOc1nc2sc(C)c(C)c2c(=O)n1-c1ccccc1	.	.	.	.	8.28µM	.
Cc1cc(C)c(C)c(N=Nc2nc3ccccc3n2C)c1C	62.5	.	91.9	11.2µM	.	.
CCCCn1cnc2c(oc3nc4c(cc32)CCCC4)c1=O	25.8	.	.	.	.	.
